Inconclusive results are not listed. A number with no mark means an inactive call. Active and inactive are the calls of the source. Calls follow the shape of the dose curve; as a rule, active = well fitted inhibition curve with a large enough effect; inconclusive = small, poorly fitted or top-dose-only effect; inactive = no such curve, though single readings can be large or run the other way.
Assay: Confirmatory qHTS for Identification of Small Molecule Inhibitors of Huntingtin Promoter Activity; also: nearly all actives have a fitted effect of over 65% in size
Conditions: HEK293 HTT promoter firefly luciferase reporter, 24 h; series mostly up to 57.5 µM; activity change, negative = inhibition: at the top concentration
From the text: Assay Provider: Russell L. Margolis M.D.
Department Neurology, Johns Hopkins University School of Medicine, Baltimore, MD
Huntington's Disease (HD) is a neurodegenerative disorder caused by a CAG repeat expansion in exon 1 of huntingtin (HTT). While there are currently no disease-modifying treatments for HD, recent efforts have focused on development of nucleotide-based therapeutics to lower HTT expression. As an alternative to siRNA or oligonucleotide methods, we hypothesized that suppression of HTT expression might be accomplished by small molecules that either (1) directly decrease HTT expression by suppressing HTT promoter activity or (2) indirectly decrease HTT expression by increasing the promoter activity of HTT-AS, the gene antisense to HTT that appears to inhibit expression of HTT.
We developed and employed a high throughput screen for modifiers of HTT and HTT-AS promoter activity using luminescent reporter HEK293 cells; of the 52,041 compounds tested, we identified 898 replicable hits. We used a rigorous stepwise approach to assess compound toxicity and the capacity of the compounds to specifically lower huntingtin protein in 5 different cell lines, including HEK293 cells, HD lymphoblastoid cells, mouse primary neurons, HD iPSCs differentiated into cortical-like neurons, and HD hESCs. We found no compounds which were able to lower huntingtin without lowering cell viability in all assays, though the potential efficacy of a few compounds at non-toxic doses could not be excluded.
SEQUENCE No. (1, 2, 3, etc.); […] (e.g., Cells, Incubation, Reagent, etc.); VALUE and DESCRIPTION.
1; Reagent; 4 uL; 2,500 Hek293 luciferase reporter cells per wells
3; Compound; 23 nL; Control inhibitor / compound library
5; Reagent; 2.5 uL; Firefly Luc reagent; Dual-Glo Luciferase Reporter Assay System (Promega)
6; Time; 10 min; room temperature incubation
7; Detection; Luminescence; FLuc
NOTES (numbers refer to sequence above)
1; High-throughput screening, measuring luminescence from a Hek293 luciferase reporter, was performed in 1,536 well white-walled tissue-culture treated plates. 2,500 cells were plated in 4 uL of Opti-MEM per well using a Multidrop Combi Reagent Dispenser (ThermoFisher).
2; Assay plates were cultured for 24 hours.
3; Control inhibitor (PTC124; final concentration of 50 uM) and compound library (at final concentrations of 460 nM - 57.5 uM) were added to the assay plate using the Kalypsis Pintool Robotic System equipped with 1536 pinheads.
4; Cells were then incubated for 24 hours at 37C prior to luminescence measurements.
5; In all cases, luminescence was measured using the Dual-Glo Luciferase Reporter Assay System (Promega) following the manufacturer's instructions.
6; Room temperature incubation.
7; Luminescence signal was obtained using the PerkinElmer ViewLux plate reader. Results were normalized to vehicle control (0% activity) and zero RLU (-100% activity).
For `CC(C)C[C@@H](C=O)NC(=O)[C@H](CC(C)C)NC(=O)[C@H](CC(C)C)NC(=O)OCc1ccccc1`, the Potency was 2.13 µM (active).
In the case of `COc1ccc(-c2ccc3ncc4c(c3c2)n(-c2ccc(N3CCNCC3)c(C(F)(F)F)c2)c(=O)n4C)cn1`, the “activity change, negative = inhibition” value is reported as -2.51%.
For `COc1ccc([C@@H]2CNC(=O)C2)cc1OC1CCCC1`, the “activity change, negative = inhibition” value was -7.15%.
For `Cc1ccc(NC(=O)c2ccc(C)c(S(=O)(=O)N3CCCCCC3)c2)cc1`, the “activity change, negative = inhibition” value was -22.9%.
With `CC[C@@H]1C(=O)N(C)c2cnc(Nc3ccc(C(=O)NC4CCC(N5CCN(CC6CC6)CC5)CC4)cc3OC)nc2N1C(C)C` (stereo not given in full) the “activity change, negative = inhibition” value was 11.8%.
With `CC(=O)N1CCc2c(sc(NC(=O)CSc3ccccc3)c2-c2nc3ccccc3s2)C1` the Potency was 26.9 µM (active).
With `CCN(CC)S(=O)(=O)c1ccc(NC(=O)CCc2c(C)nc3cc(-c4ccc(Cl)cc4)nn3c2C)cc1` the Potency was 0.301 µM (active).
In the case of `CC=C1NC(=O)[C@H]2CSSCCC=C[C@H](CC(=O)N[C@H](C(C)C)C(=O)N2)OC(=O)[C@H](C(C)C)NC1=O`, the “activity change, negative = inhibition” value is reported as 9.87%.
In the case of `CC1CCN(C(=O)CN2c3ccc(Br)cc3-c3ccccc3S2(=O)=O)CC1`, the “activity change, negative = inhibition” value is reported as 26%.
For `CCN(CCCNC(=O)c1cc2cc3ccc(C)cc3nc2s1)c1ccccc1`, the “activity change, negative = inhibition” value was -14.1%.
With `CCOc1ccc(-n2c(/C=C/c3cccc(F)c3)nc3cc(OC)c(OC)cc3c2=O)cc1` the “activity change, negative = inhibition” value was -22.7%.
In the case of `COc1ccc2nc(N3CCN(C(=O)CS(=O)(=O)c4ccc(C)cc4)CC3)sc2c1`, the “activity change, negative = inhibition” value is reported as -14.3%.
For `CCOC(=O)C1CCN(C(=O)Cn2c(-c3cccs3)cc3cc(Cl)ccc32)CC1`, the “activity change, negative = inhibition” value was -21.2%.
In the case of `O=C(NCCC1=CCCCC1)c1ccc2c(c1)N(Cc1cccc(Cl)c1)C(=O)c1ccccc1S2(=O)=O`, the “activity change, negative = inhibition” value is reported as -7.04%.
With `CCc1nc2ccc(C(=O)NCCc3ccc(OC)cc3OC)cc2nc1CC` the “activity change, negative = inhibition” value was -18.9%.
For `CCc1ccc2c(c1)-c1ccccc1S(=O)(=O)N2CC(=O)N1CCCCC1`, the “activity change, negative = inhibition” value was 39.9%.
With `COc1cccc(-c2cn3c(n2)sc2cc(C(=O)NCc4cccs4)ccc23)c1` the “activity change, negative = inhibition” value was 40.6%.
For `CSc1ccc(/C=C/c2nc3ccccc3n2S(=O)(=O)c2ccc(F)c(C)c2)cc1`, the “activity change, negative = inhibition” value was -51.1%.
With `Cc1oc(-c2cccc(Cl)c2)nc1CN1CCC(C(=O)NCCCN2CCN(c3ccc(F)cc3)CC2)CC1` the Potency was 13.5 µM (active).
For `CCCN(c1ccccc1CC)S(=O)(=O)c1ccc2c(c1)CC(C)N2C(=O)C1CC1` (stereo not given), the Potency was 13.5 µM (active).
In the case of `O=C(Cn1c(=O)oc2cc(S(=O)(=O)N3CCCCC3)ccc21)NCc1ccc(Cl)cc1`, the “activity change, negative = inhibition” value is reported as -22.9%.
In the case of `COc1ccc(NC(=O)Cn2c(SCc3ccc(F)cc3)nc3cccnc32)cc1OC`, the “activity change, negative = inhibition” value is reported as -9.83%.
In the case of `CCN(CCCNC(=O)CSc1cc(=O)n(CC)c2ccccc12)c1ccccc1`, the “activity change, negative = inhibition” value is reported as -20.2%.
In the case of `N#CCNC(=O)c1ccc(-c2ccnc(Nc3ccc(N4CCOCC4)cc3)n2)cc1`, the “activity change, negative = inhibition” value is reported as -12.3%.
For `COc1cccc(N2CCN(C(=O)c3ccc4nc(N5CCC(C)CC5)sc4c3)CC2)c1`, the Potency was 8.49 µM (active).
In the case of `CC(=O)N1CCCc2cc(S(=O)(=O)N3CCCC(C(=O)N4CCN(c5ccccc5)CC4)C3)ccc21` (stereo not given), the Potency is reported as 9.53 µM (active).
In the case of `CCN(C(=O)CSc1nc(-c2ccccc2)no1)c1cccc(C)c1`, the “activity change, negative = inhibition” value is reported as -7.08%.
In the case of `O=C(c1ccc2c(c1)N(Cc1ccccc1)C(=O)c1ccccc1S2(=O)=O)N1CCCCCC1`, the “activity change, negative = inhibition” value is reported as -23.2%.
In the case of `CCc1ccccc1-n1c(SCC(=O)Nc2ccc(C)cc2)nc2n[nH]c(C)c2c1=N`, the Potency is reported as 13.5 µM (active).
In the case of `Cc1ccc2nc(-c3ccncc3)c(Nc3ccccc3C)n2c1`, the “activity change, negative = inhibition” value is reported as 19.8%.
In the case of `O=C(Nc1ccccc1)c1ccc(Cl)c(S(=O)(=O)Nc2ccccc2)c1`, the “activity change, negative = inhibition” value is reported as 4.59%.
For `CC(=O)Nc1ccc(S(=O)(=O)Nc2cc(-c3cn4ccccc4n3)ccc2C)cc1`, the “activity change, negative = inhibition” value was 10.7%.
With `Cc1ccccc1OCc1ccc(-c2nc(C#N)c(NCc3cccnc3)o2)o1` the Potency was 19 µM (active).
With `CC(C)c1nc2ccc(C(=O)NCCCN3CCN(c4cccc(Cl)c4)CC3)cc2o1` the “activity change, negative = inhibition” value was 12.1%.
For `Cc1cc(C)c(Cn2c3ccccc3c3cnn(CC(=O)N4CCCCC4)c(=O)c32)c(C)c1`, the “activity change, negative = inhibition” value was -23.5%.
In the case of `CC(=O)c1cccc(NS(=O)(=O)c2cccc(S(=O)(=O)c3ccc(Br)cc3)c2)c1`, the Potency is reported as 26.9 µM (active).
With `O=C(c1ccc(CS(=O)c2ccccc2Cl)o1)N1CCN(c2cccc(C(F)(F)F)c2)CC1` (stereo not given) the Potency was 3.38 µM (active).
For `Cc1ccccc1OCC(=O)Nc1ccccc1C(=O)OCc1cc(=O)n2c(C)csc2n1`, the “activity change, negative = inhibition” value was -16.3%.
In the case of `O=C(CN(c1cccc(C(F)(F)F)c1)S(=O)(=O)c1ccccc1)Nc1cccc(Cl)c1`, the Potency is reported as 26.9 µM (active).
For `CCOc1ccc(C(=O)NCc2ccc3c(c2)CCN3C(=O)c2ccccc2)cc1`, the “activity change, negative = inhibition” value was -16.2%.

From PubChem BioAssay AID1508621 (National Center for Advancing Translational Sciences (NCATS), 2021)
Potency is read from the fitted curve at half-maximal effect.
